From PubChem BioAssay (NCATS)
Results filed as inconclusive are left out. Calls of active or inactive are those of the source. The call rests on the fitted dose curve; in most records, active means well fitted cell-killing curve with a large enough effect; inconclusive means small, poorly fitted or top-dose-only effect; inactive means flat fitted curve, though single readings scatter.

Test: Quantitative highthroughput screen to assess conditional lethalithy of P12 Ichikawa cells grown in Human Plasma-Like Medium with dialyzed fetal bovine serum (HPLM+ds) (AID 1963879); further: nearly all actives have a fitted effect of over 35% in size
Settings: ATP luminescence, 48 h; Potency: viability; series mostly up to 45.8 µM; viability: at the top concentration
Text: Assay Provider: Jason Cantor Ph.D.
Department of Biochemistry
University of Wisconsin-Madison, Madison, WI, USA
Chemical screening studies have identified drug sensitivities across hundreds of cancer cell lines but most putative therapeutics fail to translate. Discovery and development of drug candidates in models that more accurately reflect nutrient levels in human blood is a major challenge. Here we performed high-throughput screens in conventional versus Human Plasma-Like Medium (HPLM) to identify compounds that were "missed" when screening using the artificial culture condition. Sets of conditional anticancer compounds spanned phases of clinical development and included non-oncology drugs were assessed. […] We also traced conditional phenotypes for several chemotherapeutics to availability of HPLM-specific metabolites and confirmed others for compounds whose reported targets are encoded by nonessential genes. Our findings establish generalizable strategies for exploiting conditional lethality in HPLM to reveal therapeutic candidates and mechanisms of action in cancer cells.
Described herein are the results of each viability screens against three cell lines: NOMO1 (an acute myeloid leukemia cell line); P12-Ichikawa (a T-cell acute lymphoblastic leukemia); and SEM (a B-cell ALL). Each assay was screened using 3 different cell culture media: homemade human plasma-Like medium with 10% dialyzed fetal bovine serum (HPLM+ds); RPMI1640 with 10% untreated FBS and 5mM glucose (RPMI+s); and RPMI1640 with 10% dialyzed fetal bovine serum and 5 mM glucose (RPMI+ds).
PROTOCOL TABLE (as described by Inglese J, Shamu CE and Guy RK. 2007)
SEQUENCE No. (e.g., 1, 2, 3, etc.); […] (e.g., Cells, Incubation, Reagent, etc.); VALUE and DESCRIPTION.
1; Cells; 5 uL; white, solid bottom 1536-well Greiner assay plate.
2; Compounds; 23 nL; Kalypsis pin tool (Wako USA) equipped with a 1536-well pin head to transfer to the assay plates.
3; Incubation; 48 hours; 37C incubation.
4; Reagent; 3 uL; CellTiter Glo (Promega).
5; Incubation; 5 min, room temperature
6; Detection; Luminescence, Viewlux PerkinElmer.
NOTES (numbers refer to Sequence numbers above)
1. Briefly, 5 ul of cell reagent was dispensed using a Multidrop Combi Dispenser. The NOMO1 and SEM cells were plated at 500 cells/well and the P12-Ichikawa line at 1000 cells/well.
2. After seeding the cells, 23 nL of MIPE 4.1 library compounds (in DMSO) were added to each plate using a Kalypsys 1536 Pintool dispenser. Bortezomib at final concentration of […] and DMSO were added to each plate as positive and negative controls respectively. For each screen, MIPE 4.1 compounds were added over an eleven-point concentration range […] in 3-fold dilutions.
3. Each plate was covered with a stainless steel gasketed lid to prevent evaporation and incubated for 48 hour at 37C, 95% relative humidity, and 5% CO2.
4-5. Three microliter CellTilter-GloTM luminescent substrate mix (Promega) reagent was added to the assay plate and incubated at room temperature for 5 min.
6. The luminescence signal was measured using a ViewLux (PerkinElmer) multiplate reader with a 2 second exposure time per plate. Data for each compound were normalized as percent viability such that measurements for DMSO and the empty well controls in each plate were defined as 100% and 0%, respectively.
Potency means the concentration at half of the fitted maximal effect.

Row | Compound | viability | Potency
1 | COC(=O)[C@@H](N)CCCN=C(N)N[N+](=O)[O-] | 109% (inactive) | –
2 | COc1ccc(C(=O)c2c(C)n(CCN3CCOCC3)c3ccccc23)cc1 | 106% (inactive) | –
3 | CC(C)(C)c1cc(C=C(C#N)C#N)cc(Br)c1O | 90.6% (inactive) | –
4 | CNCC(O)c1ccc(O)cc1 (stereo not given) | 100% (inactive) | –
5 | O=c1[nH]c2ccccc2n1CCCN1CCC(n2c(=O)[nH]c3cc(Cl)ccc32)CC1 | 97.4% (inactive) | –
6 | CC[C@@H](C(N)=O)N1CCCC1=O | 99.8% (inactive) | –
7 | CC(C)(O)C=CC(=O)[C@](C)(O)[C@H]1[C@H](O)C[C@]2(C)[C@@H]3CC=C4[C@@H](C=C(O)C(=O)C4(C)C)[C@]3(C)C(=O)C[C@@]12C | – | 0.166 µM (active)
8 | COc1ccc2c(c1OC)CN1CCc3cc4c(cc3C1C2)OCO4 (stereo not given) | – | 2.64 µM (active)
9 | O=P1(N(CCCl)CCCl)NCCCO1 (stereo not given) | – | 10.5 µM (active)
10 | NC1CC1c1ccccc1 (stereo not given) | 100% (inactive) | –
11 | C#CC1(O)CCC2C3CCC4=CC(=O)CCC4(C)C3CCC21C (stereo not given) | 109% (inactive) | –
12 | C#C[C@]1(O)C=C[C@@H]2[C@@H]3CCC4=CC(=O)CC[C@@H]4[C@H]3CC[C@@]21CC | 99.4% (inactive) | –
13 | C[C@]12CC[C@H](O)CC1=CC[C@H]1[C@H]3CCC(=O)[C@@]3(C)CC[C@@H]12 | 97.1% (inactive) | –
14 | CC(C)N(CCNC(=O)CN1CCCC1=O)C(C)C | 96.7% (inactive) | –
15 | COc1cc(OC)c(OC)cc1C=O | 111% (inactive) | –
16 | O=S(=O)(F)Cc1ccccc1 | 64% (inactive) | –
17 | CC(=CCCC1=CCC(C2=CC(=O)OC2O)OC1O)CCC1=C(C)CCCC1(C)C (stereo not given) | 102% (inactive) | –
18 | O=[N+]([O-])c1ncc[nH]1 | 99.5% (inactive) | –
19 | Oc1ccc2c3c1O[C@H]1c4[nH]c5c(c4C[C@@]4(O)[C@@H](C2)N(CC2CC2)CC[C@]314)C[C@@]1(O)[C@H]2Cc3ccc(O)c4c3[C@@]1(CCN2CC1CC1)[C@H]5O4 | 99.6% (inactive) | –
20 | Cc1[nH]nc2ccc(-c3cncc(OC[C@@H](N)Cc4c[nH]c5ccccc45)c3)cc12 | – | 1.66 µM (active)

Row | Compound | viability | Potency
21 | O=C1CCC[C@@H]2[C@H]3CCCN4CCC[C@@H](CN12)[C@@H]34 | 97.3% (inactive) | –
22 | CN(C)[C@@H]1C(=O)C(C(N)=O)=C(O)[C@@]2(O)C(=O)C3=C(O)c4c(O)cccc4[C@@](C)(O)[C@H]3[C@H](O)[C@@H]12 | 105% (inactive) | –
23 | CC(=O)N(C)c1cccc(-c2ccnc3c(C(=O)c4cccs4)cnn23)c1 | 94.7% (inactive) | –
24 | O=c1[nH]c2ccc(Cl)cc2c(N[C@@H]2CN3CCC2CC3)c1-c1nc2ccccc2[nH]1 | – | 0.469 µM (active)
25 | O=C(O)C(=O)c1cn(Cc2ccccc2)c2ccc(-c3ccc(OC(F)(F)F)cc3)cc12 | 96.6% (inactive) | –
26 | C[C@]12CC[C@H]3[C@@H](CCC4=CC(=O)CC[C@@]43C)[C@H]1CC[C@H]2OC(=O)CCC1CCCC1 | 105% (inactive) | –
27 | C[C@]12COC(=O)C[C@@H]1CC[C@@H]1[C@H]2CC[C@@]2(C)[C@H]1CC[C@]2(C)O | 90.9% (inactive) | –
28 | CCOC(=O)c1cncn1[C@H](C)c1ccccc1 | 97.4% (inactive) | –
29 | COC[C@H]1OC(=O)c2coc3c2[C@@]1(C)C1=C(C3=O)C2CCC(=O)[C@@]2(C)C[C@H]1OC(C)=O (stereo not given in full) | 99% (inactive) | –
30 | CC=C(C)C(=O)O[C@H]1C(C)=C2[C@@H]3OC(=O)[C@@](C)(O)[C@@]3(O)[C@@H](OC(=O)CCC)C[C@](C)(OC(C)=O)[C@@H]2[C@@H]1OC(=O)CCCCCCC | – | 0.118 µM (active)
31 | CCCC(C)(COC(N)=O)COC(=O)NC(C)C (stereo not given) | 93.2% (inactive) | –
32 | COc1ccc(C(=O)c2c(C)n(CCN3CCOCC3)c3cc(I)ccc23)cc1 | – | 4.18 µM (active)
33 | CN1CCN(C(=O)O[C@H]2c3nccnc3C(=O)N2c2ccc(Cl)cn2)CC1 | 99.3% (inactive) | –
34 | O=C1C=CC[C@@H]2[C@H]3CCCN4CCC[C@@H](CN12)[C@@H]34 | 95.4% (inactive) | –
35 | N[C@@H](Cc1ccc(N(CCCl)CCCl)cc1)C(=O)O | – | 10.5 µM (active)
36 | CC(C)[C@]12O[C@@H]1[C@@H]1O[C@]13[C@]1(O[C@H]1C[C@@H]1C4=C(CC[C@@]13C)C(=O)OC4)[C@H]2O | – | 0.0012 µM (active)
37 | CC(C)(O)C(=O)Nc1ccc([N+](=O)[O-])c(C(F)(F)F)c1 | – | 8.33 µM (active)
38 | CC(C)N[C@@H]1CCn2c(=O)[nH]c3cccc(c32)[C@@H]1O | 101% (inactive) | –
39 | C=C[C@@H]1CN2CCC1C[C@@H]2[C@@H](O)c1ccnc2ccccc12 (stereo not given in full) | 92.5% (inactive) | –
40 | CN1C(=O)COc2c(C(=O)NC3CN4CCC3CC4)cc(Cl)cc21 (stereo not given) | 112% (inactive) | –
